Source: the supplement of paper PMC10849652
Targets with a hit are over-represented here; the source holds about 8,800 in all. About 0.5% of all pairs of compound and target were hits.

Experiments:
Experiment in all cases: log2 fold change, soluble protein after heating vs DMSO (PISA); higher = thermal stabilisation; K562 lysate, 10 uM; active = over 0.2 and 3.5 SD of the protein, either way, in both replicates (recomputed)
nilotinib = compound: Cc1cn(-c2cc(NC(=O)c3ccc(C)c(Nc4nccc(-c5cccnc5)n4)c3)cc(C(F)(F)F)c2)cn1 [nilotinib]
Summary of the method: (§1)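 A 30 min treatment with 10 μM compound was applied to crude K562 extract at 1 mg/mL protein in PBS pH 7.4 with 1 mM MgCl2. Heating for 3 min spanned 48°C-58°C, after which aliquots were pooled, adjusted to 0.5% NP-40 at 4°C and spun at 21,000xg for 90 min. TMTpro 16plex LC-MS/MS of the supernatant, with channel sums equalised, gave values recorded as log-two fold change in thermal stability against solvent controls, from duplicates.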

[1] = compound: Cc1nc(Nc2n[nH]c3c2CN(C(=O)N[C@H](CN(C)C)c2ccccc2)C3(C)C)c2sccc2n1
Summary of the method: as §1

dasatinib = compound: Cc1nc(Nc2ncc(C(=O)Nc3c(C)cccc3Cl)s2)cc(N2CCN(CCO)CC2)n1 [dasatinib]
Summary of the method: as §1

[2] = compound: Cc1ncc(-c2ccnc(Nc3ccc(S(C)(=O)=O)cc3)n2)n1C(C)C
Summary of the method: as §1

[3] = compound: Cn1cc(-c2ccc3c(c2)CCN3C(=O)Cc2cccc(C(F)(F)F)c2)c2c(N)ncnc21
Summary of the method: as §1

quisinostat = compound: Cn1cc(CNCC2CCN(c3ncc(C(=O)NO)cn3)CC2)c2ccccc21 [quisinostat]
Summary of the method: as §1

tipifarnib = compound: Cn1cncc1[C@@](N)(c1ccc(Cl)cc1)c1ccc2c(c1)c(-c1cccc(Cl)c1)cc(=O)n2C [tipifarnib]
Summary of the method: as §1

[4] = compound: NC(=O)Nc1cc(-c2cccc(F)c2)sc1C(=O)N[C@H]1CCCNC1
Summary of the method: as §1

[5] = compound: NC(=O)c1cnc(N[C@@H]2CCCC[C@@H]2N)nc1Nc1cccc(-n2nccn2)c1
Summary of the method: as §1

[6] = compound: NC1(c2ccc(-c3nc4ccn5c(=O)[nH]nc5c4cc3-c3ccccc3)cc2)CCC1
Summary of the method: as §1

Measured: log2 fold change

GALNT2 (UniProt Q10471)
inactive: nilotinib -0.02 | [1] -0.054 | dasatinib 0.003 | [2] 0.008 | [3] 0.008 | quisinostat 0.081 | tipifarnib -0.067 | [4] -0.004 | [5] -0.002 | [6] -0.031

GGA2 (UniProt Q9UJY4)
inactive: nilotinib -0.028 | [1] -0.047 | dasatinib -0.043 | [2] 0 | [3] 0.032 | quisinostat -0.022 | tipifarnib -0.003 | [4] 0.066 | [5] 0.043 | [6] 0.001

FBXO30 (UniProt Q8TB52)
inactive: nilotinib 0.015 | [1] -0.032 | dasatinib 0.012 | [2] 0.067 | [3] 0.02 | quisinostat 0.001 | tipifarnib 0.012 | [4] -0.008 | [5] -0.017 | [6] 0.005

ERLIN1 (UniProt O75477)
Chain of UniProt O75477 (O75477 whole entry, looked up): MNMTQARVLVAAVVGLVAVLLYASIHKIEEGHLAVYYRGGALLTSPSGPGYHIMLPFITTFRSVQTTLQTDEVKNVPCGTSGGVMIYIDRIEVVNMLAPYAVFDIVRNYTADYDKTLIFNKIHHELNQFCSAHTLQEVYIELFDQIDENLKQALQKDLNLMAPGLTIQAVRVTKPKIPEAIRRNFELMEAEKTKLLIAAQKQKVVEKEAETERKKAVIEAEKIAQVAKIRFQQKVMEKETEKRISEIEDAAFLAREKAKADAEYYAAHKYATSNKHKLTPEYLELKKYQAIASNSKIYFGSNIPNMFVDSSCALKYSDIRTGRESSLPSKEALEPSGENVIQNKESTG
inactive: nilotinib 0.011 | [1] -0.031 | dasatinib -0.01 | [2] -0.034 | [3] 0.033 | quisinostat 0.107 | tipifarnib 0.049 | [4] -0.047 | [5] -0.009 | [6] 0.035

EBP (UniProt Q15125)
Chain of UniProt Q15125 (Q15125 whole entry, looked up): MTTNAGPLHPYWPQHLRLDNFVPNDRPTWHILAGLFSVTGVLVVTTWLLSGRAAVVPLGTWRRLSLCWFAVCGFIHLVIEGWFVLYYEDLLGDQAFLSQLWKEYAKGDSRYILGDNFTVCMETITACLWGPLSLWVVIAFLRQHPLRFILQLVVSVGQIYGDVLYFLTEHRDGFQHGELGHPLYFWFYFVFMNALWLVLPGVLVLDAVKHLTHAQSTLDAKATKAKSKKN
inactive: nilotinib 0.081 | [1] -0.016 | dasatinib -0.05 | [2] 0.018 | [3] -0.137 | quisinostat 0.038 | tipifarnib -0.03 | [4] 0.042 | [5] -0.006 | [6] -0.05

GART (UniProt P22102)
Chain of UniProt P22102 (P22102 whole entry, looked up): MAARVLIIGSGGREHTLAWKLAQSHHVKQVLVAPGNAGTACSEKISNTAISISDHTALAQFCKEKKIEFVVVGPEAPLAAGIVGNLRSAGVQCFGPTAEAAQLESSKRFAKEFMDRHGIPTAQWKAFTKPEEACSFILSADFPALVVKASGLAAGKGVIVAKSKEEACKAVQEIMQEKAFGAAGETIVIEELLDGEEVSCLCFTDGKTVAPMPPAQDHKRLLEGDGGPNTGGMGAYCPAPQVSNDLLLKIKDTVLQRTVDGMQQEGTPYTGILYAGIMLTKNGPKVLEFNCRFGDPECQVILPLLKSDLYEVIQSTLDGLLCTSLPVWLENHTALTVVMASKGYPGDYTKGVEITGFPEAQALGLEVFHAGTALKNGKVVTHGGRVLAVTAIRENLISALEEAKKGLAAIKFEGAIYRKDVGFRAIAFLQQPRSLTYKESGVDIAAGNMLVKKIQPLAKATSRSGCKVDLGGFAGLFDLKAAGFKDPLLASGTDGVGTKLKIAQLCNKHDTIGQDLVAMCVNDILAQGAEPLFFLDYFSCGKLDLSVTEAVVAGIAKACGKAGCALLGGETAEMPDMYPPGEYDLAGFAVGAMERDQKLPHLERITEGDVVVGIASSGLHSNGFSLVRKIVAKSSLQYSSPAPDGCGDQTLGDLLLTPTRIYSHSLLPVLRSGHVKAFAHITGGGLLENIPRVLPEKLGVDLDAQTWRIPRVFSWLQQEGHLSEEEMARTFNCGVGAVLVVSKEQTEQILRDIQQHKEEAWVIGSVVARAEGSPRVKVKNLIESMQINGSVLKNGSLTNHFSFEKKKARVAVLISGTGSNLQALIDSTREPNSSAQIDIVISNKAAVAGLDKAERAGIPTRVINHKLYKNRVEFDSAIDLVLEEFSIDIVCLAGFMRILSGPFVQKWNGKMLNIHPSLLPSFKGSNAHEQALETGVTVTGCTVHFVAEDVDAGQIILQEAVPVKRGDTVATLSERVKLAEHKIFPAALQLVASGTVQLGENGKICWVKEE
inactive: nilotinib -0.006 | [1] -0.024 | dasatinib -0.022 | [2] -0.011 | [3] 0.01 | quisinostat 0.025 | tipifarnib 0.011 | [4] 0.015 | [5] 0.007 | [6] 0.006

DYRK1A (UniProt Q13627)
inactive: nilotinib -0.018 | [1] 0.062 | dasatinib -0.021 | [2] 0.031 | [3] 0.033 | quisinostat -0.026 | tipifarnib -0.06 | [4] 0.072 | [5] -0.01 | [6] -0.013

FAM120B (UniProt Q96EK7)
inactive: nilotinib -0.067 | [1] -0.017 | dasatinib -0.033 | [2] -0.008 | [3] 0.017 | quisinostat -0.062 | tipifarnib 0.05 | [4] 0.015 | [5] -0.029 | [6] -0.048

ERBIN isoform 8 (UniProt Q96RT1)
inactive: nilotinib 0.012 | [1] -0.027 | dasatinib 0.051 | [2] -0.015 | [3] 0.018 | quisinostat -0.029 | tipifarnib -0.005 | [4] 0.018 | [5] 0 | [6] 0.001

FAU (UniProt E9PR30)
inactive: nilotinib 0.006 | [1] 0.001 | dasatinib -0.018 | [2] 0.005 | [3] 0.052 | quisinostat 0.002 | tipifarnib 0.046 | [4] -0.055 | [5] 0 | [6] -0.058

FYB1 isoform 3 (UniProt O15117)
inactive: nilotinib 0.042 | [1] 0.004 | dasatinib -0.017 | [2] -0.025 | [3] 0.001 | quisinostat -0.068 | tipifarnib -0.012 | [4] 0.034 | [5] 0.005 | [6] 0.021

EIF2B5 (UniProt Q13144)
inactive: nilotinib -0.004 | [1] 0.037 | dasatinib -0.015 | [2] 0.008 | [3] 0.01 | quisinostat -0.002 | tipifarnib -0.006 | [4] 0.038 | [5] -0.01 | [6] -0.011

EED, A0A5F9ZI63
inactive: nilotinib -0.019 | [1] 0.035 | dasatinib -0.022 | [2] -0.005 | [3] -0.027 | quisinostat 0 | tipifarnib 0.006 | [4] 0.026 | [5] -0.006 | [6] -0.015

EPB41, A0A2R8Y6D0
inactive: nilotinib -0.033 | [1] 0.312 | dasatinib 0.091 | [2] -0.044 | [3] -0.021 | quisinostat -0.017 | tipifarnib -0.055 | [4] 0.043 | [5] -0.042 | [6] -0.054

GCN1 (UniProt Q92616)
inactive: nilotinib 0.015 | [1] -0.017 | dasatinib -0.071 | [2] 0.001 | [3] 0.066 | quisinostat -0.072 | tipifarnib -0.01 | [4] 0.047 | [5] 0.001 | [6] -0.037

EEF1AKNMT (UniProt Q8N6R0)
inactive: nilotinib 0.006 | [1] -0.008 | dasatinib -0.044 | [2] -0.011 | [3] 0.043 | quisinostat -0.093 | tipifarnib -0.003 | [4] 0.045 | [5] -0.013 | [6] 0.01

ECI2 (UniProt O75521)
Chain of UniProt O75521 (O75521 whole entry, looked up): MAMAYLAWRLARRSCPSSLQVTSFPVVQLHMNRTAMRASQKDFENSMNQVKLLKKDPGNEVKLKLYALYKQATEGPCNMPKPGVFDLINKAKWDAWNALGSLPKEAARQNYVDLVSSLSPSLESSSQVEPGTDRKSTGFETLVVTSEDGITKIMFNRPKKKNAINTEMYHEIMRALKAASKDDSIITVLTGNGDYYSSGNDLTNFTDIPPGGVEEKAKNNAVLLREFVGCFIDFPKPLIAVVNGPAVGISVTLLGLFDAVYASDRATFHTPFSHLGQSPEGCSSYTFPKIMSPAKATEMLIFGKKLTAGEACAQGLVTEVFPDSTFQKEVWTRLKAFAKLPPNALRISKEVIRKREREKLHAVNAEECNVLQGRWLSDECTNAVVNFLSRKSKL
inactive: nilotinib 0.085 | [1] -0.013 | dasatinib 0.029 | [2] 0.017 | [3] -0.01 | quisinostat 0.023 | tipifarnib -0.071 | [4] -0.027 | [5] -0.019 | [6] -0.022

EPHX2 (UniProt P34913)
Chain of UniProt P34913 (P34913 whole entry, looked up): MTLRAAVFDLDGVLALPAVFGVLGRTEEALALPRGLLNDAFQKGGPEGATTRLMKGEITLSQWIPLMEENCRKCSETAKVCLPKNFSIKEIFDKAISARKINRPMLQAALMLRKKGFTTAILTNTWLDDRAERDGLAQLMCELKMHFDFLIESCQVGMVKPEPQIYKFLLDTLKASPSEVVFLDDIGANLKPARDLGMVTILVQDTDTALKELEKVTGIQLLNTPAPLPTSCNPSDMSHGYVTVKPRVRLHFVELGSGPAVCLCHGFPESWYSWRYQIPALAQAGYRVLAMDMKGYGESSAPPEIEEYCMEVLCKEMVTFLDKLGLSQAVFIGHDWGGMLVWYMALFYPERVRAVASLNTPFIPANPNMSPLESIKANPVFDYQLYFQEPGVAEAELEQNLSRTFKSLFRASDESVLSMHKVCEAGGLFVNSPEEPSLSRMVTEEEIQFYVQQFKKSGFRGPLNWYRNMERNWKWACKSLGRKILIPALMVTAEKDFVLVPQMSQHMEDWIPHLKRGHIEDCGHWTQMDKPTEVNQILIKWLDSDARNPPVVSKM
inactive: nilotinib 0.097 | [1] -0.036 | dasatinib 0.005 | [2] 0.027 | [3] 0.007 | quisinostat 0.02 | tipifarnib 0.021 | [4] -0.036 | [5] -0.021 | [6] -0.015

FNBP1L (UniProt Q5T0N5)
Chain of UniProt Q5T0N5 (Q5T0N5 whole entry, looked up): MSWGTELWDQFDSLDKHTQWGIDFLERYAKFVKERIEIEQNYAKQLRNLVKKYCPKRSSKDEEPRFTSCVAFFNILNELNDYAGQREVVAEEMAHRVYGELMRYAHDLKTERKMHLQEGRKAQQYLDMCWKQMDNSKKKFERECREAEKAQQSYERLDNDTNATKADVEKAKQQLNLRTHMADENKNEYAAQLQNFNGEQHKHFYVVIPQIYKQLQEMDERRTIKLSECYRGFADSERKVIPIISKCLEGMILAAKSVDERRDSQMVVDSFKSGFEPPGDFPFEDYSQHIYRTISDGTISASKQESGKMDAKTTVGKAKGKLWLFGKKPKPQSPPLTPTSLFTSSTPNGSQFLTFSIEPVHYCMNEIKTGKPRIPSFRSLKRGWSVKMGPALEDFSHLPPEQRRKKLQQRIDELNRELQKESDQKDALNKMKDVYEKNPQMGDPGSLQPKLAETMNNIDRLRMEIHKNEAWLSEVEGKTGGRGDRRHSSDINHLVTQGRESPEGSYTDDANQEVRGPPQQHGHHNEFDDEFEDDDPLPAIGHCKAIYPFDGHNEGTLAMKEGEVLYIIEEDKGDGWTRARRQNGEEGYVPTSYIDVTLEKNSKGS
inactive: nilotinib -0.076 | [1] 0.03 | dasatinib -0.131 | [2] 0.007 | [3] -0.051 | quisinostat -0.068 | tipifarnib -0.016 | [4] 0.018 | [5] -0.004 | [6] 0.025

GAMT (UniProt Q14353)
inactive: nilotinib -0.017 | [1] 0.022 | dasatinib 0.03 | [2] 0.129 | [3] -0.025 | quisinostat -0.043 | tipifarnib -0.137 | [4] 0.024 | [5] -0.016 | [6] -0.002

GAPVD1 isoform 6 (UniProt Q14C86)
inactive: nilotinib 0.006 | [1] 0.005 | dasatinib -0.05 | [2] -0.005 | [3] 0.044 | quisinostat -0.029 | tipifarnib -0.02 | [4] 0.032 | [5] 0.013 | [6] 0.026

EXOC6 (UniProt Q8TAG9)
inactive: nilotinib -0.002 | [1] 0.01 | dasatinib -0.063 | [2] 0.022 | [3] 0.064 | quisinostat -0.023 | tipifarnib -0.044 | [4] 0.068 | [5] 0.024 | [6] -0.064

FTL (UniProt P02792)
Chain of UniProt P02792 (P02792 whole entry, looked up): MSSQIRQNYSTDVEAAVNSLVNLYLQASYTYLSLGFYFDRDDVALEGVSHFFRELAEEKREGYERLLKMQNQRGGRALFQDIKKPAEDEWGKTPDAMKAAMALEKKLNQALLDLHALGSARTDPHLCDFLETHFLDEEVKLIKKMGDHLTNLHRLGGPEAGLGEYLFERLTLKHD
inactive: nilotinib -0.039 | [1] 0.035 | dasatinib -0.03 | [2] -0.038 | [3] -0.012 | quisinostat 0.043 | tipifarnib 0.017 | [4] 0.091 | [5] 0.009 | [6] 0.06

FIGNL1 (UniProt Q6PIW4)
inactive: nilotinib -0.011 | [1] 0.037 | dasatinib -0.101 | [2] 0.054 | [3] 0.068 | quisinostat -0.08 | tipifarnib -0.044 | [4] 0.035 | [5] -0.02 | [6] -0.035

EEF1A1P5 (UniProt Q5VTE0)
inactive: nilotinib -0.055 | [1] 0.005 | dasatinib -0.172 | [2] -0.083 | [3] 0.005 | quisinostat -0.054 | tipifarnib 0.008 | [4] 0.016 | [5] 0.006 | [6] -0.013

EFCAB14 (UniProt O75071)
Chain of UniProt O75071 (O75071 whole entry, looked up): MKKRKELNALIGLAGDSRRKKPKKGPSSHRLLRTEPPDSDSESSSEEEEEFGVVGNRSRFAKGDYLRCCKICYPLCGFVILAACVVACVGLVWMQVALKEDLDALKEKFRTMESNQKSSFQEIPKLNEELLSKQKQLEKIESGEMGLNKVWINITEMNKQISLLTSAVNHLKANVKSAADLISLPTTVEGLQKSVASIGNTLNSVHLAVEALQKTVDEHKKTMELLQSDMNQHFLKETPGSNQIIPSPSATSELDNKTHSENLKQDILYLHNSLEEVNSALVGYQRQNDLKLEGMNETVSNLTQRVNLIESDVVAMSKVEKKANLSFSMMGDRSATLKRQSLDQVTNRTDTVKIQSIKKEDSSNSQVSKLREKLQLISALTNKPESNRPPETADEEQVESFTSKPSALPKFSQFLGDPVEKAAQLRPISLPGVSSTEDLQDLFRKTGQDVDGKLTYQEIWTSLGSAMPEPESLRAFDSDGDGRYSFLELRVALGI
inactive: nilotinib -0.16 | [1] 0.016 | dasatinib 0.049 | [2] 0.001 | [3] -0.005 | quisinostat -0.001 | tipifarnib 0.013 | [4] 0.053 | [5] -0.005 | [6] 0.013

EEF1A1, A0A087WVQ9
inactive: nilotinib 0.124 | [1] 0.012 | dasatinib 0.006 | [2] 0.044 | [3] 0.002 | quisinostat -0.025 | tipifarnib -0.001 | [4] 0.024 | [5] 0.013 | [6] 0.016

FBXO38 (UniProt Q6PIJ6)
Chain of UniProt Q6PIJ6 (Q6PIJ6 whole entry, looked up): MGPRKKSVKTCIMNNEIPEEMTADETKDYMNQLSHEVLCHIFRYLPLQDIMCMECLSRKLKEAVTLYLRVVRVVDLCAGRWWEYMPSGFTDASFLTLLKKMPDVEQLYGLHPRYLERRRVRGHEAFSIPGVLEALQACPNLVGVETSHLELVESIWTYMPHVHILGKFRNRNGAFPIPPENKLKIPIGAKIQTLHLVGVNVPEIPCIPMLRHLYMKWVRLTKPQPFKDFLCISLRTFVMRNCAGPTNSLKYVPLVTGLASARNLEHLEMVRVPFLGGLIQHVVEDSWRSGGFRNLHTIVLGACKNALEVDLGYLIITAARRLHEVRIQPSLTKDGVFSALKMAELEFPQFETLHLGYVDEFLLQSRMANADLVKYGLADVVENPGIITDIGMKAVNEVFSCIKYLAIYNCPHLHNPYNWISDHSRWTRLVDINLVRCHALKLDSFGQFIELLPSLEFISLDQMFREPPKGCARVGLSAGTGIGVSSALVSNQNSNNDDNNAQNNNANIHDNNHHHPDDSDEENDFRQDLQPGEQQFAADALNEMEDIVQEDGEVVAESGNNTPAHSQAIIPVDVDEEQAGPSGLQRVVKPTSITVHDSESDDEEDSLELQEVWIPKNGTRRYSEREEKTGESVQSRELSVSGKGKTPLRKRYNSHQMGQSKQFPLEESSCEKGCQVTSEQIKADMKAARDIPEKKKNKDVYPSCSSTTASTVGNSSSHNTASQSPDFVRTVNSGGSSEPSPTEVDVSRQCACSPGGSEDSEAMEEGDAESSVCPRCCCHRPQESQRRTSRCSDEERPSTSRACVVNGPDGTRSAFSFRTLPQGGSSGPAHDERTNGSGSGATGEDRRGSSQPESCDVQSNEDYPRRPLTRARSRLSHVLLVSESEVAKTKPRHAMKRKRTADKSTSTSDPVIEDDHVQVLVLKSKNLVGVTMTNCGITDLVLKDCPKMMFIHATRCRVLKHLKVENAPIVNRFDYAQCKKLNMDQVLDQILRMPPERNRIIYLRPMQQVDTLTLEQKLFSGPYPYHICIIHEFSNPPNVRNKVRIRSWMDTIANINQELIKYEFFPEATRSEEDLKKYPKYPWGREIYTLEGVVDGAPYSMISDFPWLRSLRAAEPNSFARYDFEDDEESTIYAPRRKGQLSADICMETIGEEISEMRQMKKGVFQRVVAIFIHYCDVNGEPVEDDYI
inactive: nilotinib 0.157 | [1] -0.203 | dasatinib -0.03 | [2] -0.125 | [3] -0.069 | quisinostat -0.028 | tipifarnib -0.071 | [4] 0.026 | [5] -0.031 | [6] 0.012

EIF1 (UniProt P41567)
inactive: nilotinib 0.126 | [1] 0.084 | dasatinib 0.001 | [2] 0.142 | [3] -0.03 | quisinostat 0.133 | tipifarnib 0 | [4] -0.018 | [5] -0.076 | [6] -0.032

FBXO9 (UniProt Q9UK97)
inactive: nilotinib -0.076 | [1] 0.003 | dasatinib 0.059 | [2] 0.02 | [3] 0.021 | quisinostat -0.045 | tipifarnib -0.092 | [4] 0.177 | [5] 0.127 | [6] 0.127

EP300 (UniProt Q09472)
inactive: nilotinib 0.036 | [1] 0.037 | dasatinib -0.028 | [2] 0.081 | [3] 0.007 | quisinostat 0.03 | tipifarnib -0.043 | [4] 0.036 | [5] 0.023 | [6] 0.046
